Screen size: about 52,000 compounds; about 4,300 (8.3%) were called active. No stated cut-off is given here; in the data, active means survival mostly below about 52% (no sharp cut-off); inactive means mostly above about 56%. This excerpt belongs to a sample that is enriched for actives.
test system: DeltatarO mutant; assay: S. aureus survival, RN4220 and DeltatarO strains – OD600, teichoic acid synthesis inhibitors, primary screen (AID 463173); conditions: S. aureus RN4220 wild type/DeltatarO growth, OD600, 18 h, stronger effect = lower value, screened at 18.75 µg/mL (by protocol)

SMILES	survival
CSCCC(NS(=O)(=O)c1ccc2c(c1)oc(=O)n2C)C(=O)Nc1ccc(Cl)cc1 (configuration not stated)	94% (inactive)
CCC1CCCCN1C(=O)CSc1nnc(-c2ccc(OC)c(OC)c2)o1 (configuration not stated)	71% (inactive)
NC(=O)CN(c1ccccc1)C1SC(=O)NC1=O (configuration not stated)	76% (inactive)
CCOc1ccc(CNS(=O)(=O)c2ccc3c(c2)CCCN3C(C)=O)cc1	93% (inactive)
COC(=O)c1ccccc1NC(=O)C1=C(C)C(=O)OC12CCC(C)CC2 (configuration not stated)	-23% (active)
Cc1cccc(-n2ncc3c(N4CCN(CCO)CC4)ncnc32)c1	83% (inactive)
COc1cc(C)c(S(=O)(=O)N2CCCC(C)C2)cc1C (configuration not stated)	81% (inactive)
COc1ccc2nc(SCC(=O)O)[nH]c2c1	104% (inactive)
COCCN1Cc2cccc(C(=O)Nc3ccc(Cl)cc3Cl)c2C1=O	59% (inactive)
CCc1ccccc1NC(=O)Cn1nnc(C(=O)NCc2ccco2)c1N	93% (inactive)
Cc1cccc(C)c1NC(=O)c1cc2sccc2n1Cc1ccc(F)cc1	96% (inactive)
CC(C)(CC(=O)NCc1ccc(Cl)cc1Cl)CC1=NS(=O)(=O)c2ccccc2N1	75% (inactive)
CCOc1ccc(C2c3c(-c4ccc(C)cc4)n[nH]c3C(=O)N2c2ccc(Cl)cc2)cc1 (configuration not stated)	91% (inactive)
CCOC(=O)c1ccc(NC(=O)CC(C)n2nc(C)cc2C)cc1 (configuration not stated)	124% (inactive)
COc1ccccc1N1CCN(C(=O)C(CCSC)NS(=O)(=O)c2ccc3c(c2)oc(=O)n3C)CC1 (configuration not stated)	87% (inactive)
CN(c1ccccc1)S(=O)(=O)c1nnc(NC(=O)c2ccccc2)s1	32% (active)
Cc1ccc(CNC(=O)c2nc(S(=O)(=O)Cc3ccc(C)cc3)ncc2Cl)cc1	41% (active)
COc1cccc(CSc2nc3n(n2)C(CC(C)C)C(C(=O)Nc2ccccc2C)=C(C)N3)c1 (configuration not stated)	87% (inactive)
O=C(CSc1nc2ncccc2[nH]1)Nc1cc(F)ccc1F	86% (inactive)
COc1ccc(NC(=O)C(NC(=O)Cc2cccs2)c2ccc(OC)cc2)cc1 (configuration not stated)	137% (inactive)
Cc1nc2nc(NC(=O)C(C)(C)C)[nH]n2c(=O)c1Cc1ccccc1	112% (inactive)
O=C(O)C1CC(=O)N(CCCN2CCOCC2)C1 (configuration not stated)	96% (inactive)
Cc1cc(=O)n(Cc2c(F)cccc2Cl)c2c1c(C)nn2-c1cccc(F)c1	77% (inactive)

SMILES	survival
CC1=C(c2ccc(C(C)C)cc2)S(=O)(=O)N=C1N1CCC(C(=O)NCCc2ccco2)CC1	6% (active)
Cc1cccc(C(=O)N2CCCCC2CCN2CCCCC2)c1 (configuration not stated)	80% (inactive)
CC1CCN(C(=O)Cn2cc(SCc3ccccc3)c3ccccc32)CC1	46% (inactive)
CN(C)c1ccc(CNC(=O)C2CCCN(S(=O)(=O)c3ccc4c(ccn4C)c3)C2)cc1 (configuration not stated)	83% (inactive)
CCOCCCNC(=O)CCC(=O)NNc1nc2ccccc2c2nc(-c3ccccc3)nn12	83% (inactive)
Cc1ccc(OCc2nc(C#N)c(NCCc3ccccc3)o2)cc1	35% (active)
CCc1ccccc1NC(=O)CCC(=O)N1CC(C)Oc2ccc(C)cc21 (configuration not stated)	62% (inactive)
O=c1c2c(-c3ccc(Cl)cc3)ccnc2[nH]n1-c1ccccc1	67% (inactive)
Cc1ccc(Cn2c(=O)n(-c3cccc(C(F)(F)F)c3)c(=O)c3c(C)c(C)sc32)c(C)c1	97% (inactive)
Nc1c(C(=O)Nc2ccccc2)sc2nc3c(cc12)CN(Cc1ccccc1)CC3	63% (inactive)
Cc1nn(C(=O)c2ccc(Br)cc2)c(C)c1Sc1ccccc1	2% (active)
CCOC(=O)c1sc(N2C(=O)c3oc4ccccc4c(=O)c3C2c2ccc(C(C)(C)C)cc2)nc1C (configuration not stated)	51% (active)
O=C(O)CCC(=O)Nc1ccc2c(c1)oc1ccccc12	86% (inactive)
COc1cc(NC(=O)CC2C(=O)N(c3cccc(C)c3)C(=O)N2Cc2cccs2)cc(OC)c1 (configuration not stated)	66% (inactive)
O=C(Nc1sc2c(c1C(=O)NCc1ccco1)CCCC2)c1cc(=O)c2cc(Cl)ccc2o1	38% (active)
COC(=O)c1cnn(-c2ccc(C(=O)Nc3ccc(C(C)=O)cc3)cc2)c1N	63% (inactive)
Cc1cc(N)c(O)cc1C	61% (inactive)
Cc1ccc2nc(NC(=O)CSc3nccn3Cc3ccc(Cl)cc3)sc2c1	96% (inactive)
Cc1cccc(OCC(=O)Nc2ccc(S(=O)(=O)Nc3onc(C)c3C)cc2)c1C	40% (active)
Cc1cccc(CS(=O)(=O)c2ncc(Cl)c(C(=O)Nc3nc4ccc(F)cc4s3)n2)c1	-1% (active)
Cc1cc(Cl)nc(-c2ccccc2)n1	91% (inactive)
O=C(COc1ccc2oc3c(c2c1)CCCC3)Nc1ccc(Cl)cc1	85% (inactive)
CC(=O)c1ccc(N2CCN(c3ncnc4c3nc3n4CCCC3)CC2)cc1	75% (inactive)

SMILES	survival
O=c1[nH]c2cc3c(cc2cc1CN(CCO)C(=S)Nc1cccc(Cl)c1)OCO3	69% (inactive)
Cc1cc(C)n(CCC(=O)Nc2ccc(Cl)cc2)n1	87% (inactive)
COC(=O)c1ccc2c(=O)n(CCCCCC(=O)NCc3ccc(Cl)cc3)c(=O)[nH]c2c1	74% (inactive)
COc1ccc(C2CC3(CC(C)(C)NC(=O)N3)Oc3cc(O)ccc32)cc1 (configuration not stated)	102% (inactive)
Cc1ccc(C(=O)CSc2nnnn2C2CCCC2)cc1C	67% (inactive)
CC(C(=O)c1ccccc1)C1(O)C(=O)Nc2ccccc21 (configuration not stated)	94% (inactive)
COc1cccc(N2CC(NC(=O)C3CC3)CC2=O)c1 (configuration not stated)	105% (inactive)
Cc1ccc(S(=O)(=O)N2CCOCC2)cc1C(=O)Nc1ccccc1C(=O)O	83% (inactive)
COC(C(=O)Nc1ccc2c(c1)OCCO2)c1ccccc1 (configuration not stated)	87% (inactive)
Cc1cc(C)cc(NC(=O)CCc2c(C)nc3c4cccnc4nn3c2C)c1	99% (inactive)
CCc1ccc(Cn2c(CNS(=O)(=O)c3ccc(C)c(C)c3)nc3cccnc32)cc1	81% (inactive)
Cc1cccc(NC2=CC(c3cccc(Br)c3)N(c3cccc(C)c3)C2=O)c1 (configuration not stated)	137% (inactive)
Cc1cc(=O)[nH]c2nnc(SCC(=O)NC(C)(C)C)n12	77% (inactive)
Cn1c(=O)c2c(nc(Oc3ccccc3)n2Cc2c(Cl)cccc2Cl)n(C)c1=O	84% (inactive)
CN(C)c1ccc(CNS(=O)(=O)c2csc(C(N)=O)c2)cc1	60% (inactive)
COc1ccc(N=C2SCC(=O)N2C)cc1	76% (inactive)
CCOC(=O)c1scc(-c2ccc(C)cc2)c1S(=O)(=O)Nc1cc(Cl)ccc1OC	-5% (active)
CC(=O)N1c2ccc(S(=O)(=O)NCCC(=O)Nc3ccc(Br)c(C)c3)cc2CC1C (configuration not stated)	90% (inactive)
CC(C)c1ccc2occ(CC(=O)Nc3cccc(C(F)(F)F)c3)c2c1	0% (active)
O=C(NCCCN1CCN(c2ccccc2F)CC1)c1cc2c(s1)-c1ccccc1OC2	11% (active)
Cc1cccc(NC(=O)c2c(N)sc3c2CCC(C)C3)c1 (configuration not stated)	59% (inactive)

— PubChem BioAssay AID463173 (ICCB-Longwood Screening Facility, Harvard Medical School, 2010)
